# ± gives the standard deviation of the averaged measurements. In all, about 25,000 sequences were measured (“ln(normalized median fluorescence intensity)”: median about 8.9, highest 2% from about 10 on). Only a selection was taken, and the highest values are over-represented in it overall.
# Tested on: PfAP2-LT AP2 domain (GST-tagged)
# Assay: gcPBM binding intensity (ln(normalized median fluorescence intensity)); higher = stronger DNA binding
# How it was run: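 An Agilent 4 × 180k array carrying primer-extended double-stranded 36-bp intergenic genomic probes and negative controls received GST-tagged P. falciparum DNA-binding domains expressed in E. coli, about 25 μg on average, for 1 h. The binding buffer contained 1× PBS, 1% milk, 0.2 mg/ml BSA, 0.5% salmon testes DNA and 0.03% Triton X-100. Binding intensity is the top Masliner-normalised natural-log median intensity across replicate spots of either probe orientation, read after Alexa488 anti-GST antibody staining and a 488 nm scan.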
row,Sequence,gcPBM binding intensity (ln)
1,ACATCAAGCGGACACACACACACACCGACAGACACA [CACACA_site4361],10.2 ± 0.33
2,TTTTCAATTAATAATACACACATGTATATATCATTA [CACACA_site7539],8.81 ± 0.43
3,TATTTTTTAAAAATGGGTACACATAAATAAATAAAT [XGTACX_site7643],8.58 ± 0.45
4,TCGTCTCTTCTTGTTCTGTTTTAGAAGGCTATATAT [CACACA_negctrl_site180],8.88 ± 0.44
5,ATGCAAACTAAAAGACGTACAGAAAAGTATCATACT [XGTACX_site8766],9.02 ± 0.42
6,TTTGTAAAACTATATTGTACTTTTATATATCTACAA [XGTACX_site5507],8.56 ± 0.47
7,TTTTTTTCTTGTTTTAAATAATATACTGGAAAAAAA [CACACA_negctrl_site585],7.88 ± 0.33
8,AAAATACATAAACACACACACACACCGATATATATA [CACACA_site9186],10.43 ± 0.092
9,CATATATACGCATACACACACACACCCACACCCACA [CACACA_site1725],10.16 ± 0.05
10,GGTATACTCAAGTATACACACATATATATATATATA [CACACA_site5746],9.64 ± 0.49
11,GGGAGGATATTACACAGTACCCAGGAAATCTACGGA [XGTACX_site4874],8.81 ± 0.5
12,AAAAAAAAAAAACACACACACACAAATATATAAAAA [CACACA_site1171],9.77 ± 0.31
13,TCTCATAGTAAACACACACACACACCCACATATATA [CACACA_site5034],9.97 ± 0.071
14,ACCATGAAAATATTATGTACATATGTATTATATATA [XGTACX_site408],8.87 ± 0.33
15,TATGCTACATTATATGTACACACATATACATATATA [CACACA_site8199],9.11 ± 0.42
16,TATACACATATATAAACACACAAAAAAAAAAAAAAA [CACACA_site7041],8.88 ± 0.49
17,CAAAACATTTTATCTACACACATATATAAATAAATA [CACACA_site3220],8.88 ± 0.38
18,AAAAAAGTAAAAAGTGCATGTAAAATATAAGTATCT [TGCATGCA_site55],9.18 ± 0.61
19,TATAAAAAAATATATATATATATATATATATAAATA [TGCATGCA_negctrl_site22],9.09 ± 0.37
20,TTAGGCAAGGCGGGGGGTACGTTTTTATATAATTAT [XGTACX_site8029],10.2 ± 0.14
21,TTATTTAAAATTTTTATGCGTATATATATAGGAACA [CACACA_negctrl_site388],8.35 ± 0.39
22,ATTTTCTATTTTATTTGTACGTAATTTAATTTTTTT [XGTACX_site3609],8.96 ± 0.53

row,Sequence,gcPBM binding intensity (ln)
1,AAAAAAAAAAAACACACACACACACTAATATATAAA [CACACA_site8302],10.3 ± 0.35
2,AAGAAAATAAAATAAAAAAAAAAATAAAAAAAATAA [TGCATGCA_negctrl_site516],8.37 ± 0.74
3,TTTATTTATTAATACACACACACACCCAGACAAAAT [CACACA_site4292],10 ± 0.099
4,ATATATATATATATATGTACATATACACATGTGTGC [XGTACX_site168],10.14 ± 0.099
5,TTAATACCCAGACACACACACACAAAATAAAATACA [CACACA_site7968],10.1 ± 0.48
6,TAAATTATCTTTTTATGTACTTATTTTTATTATTTT [XGTACX_site3158],8.73 ± 0.55
7,GAATTAAAATAATACGTACACACATGTATAATACAT [CACACA_site1004],9.21 ± 0.29
8,GTTTGGTGGTGTTTTGGTACGTACGGGGGTGTATGT [XGTACX_site1211],9.88 ± 0.16
9,GAATAAATTGTATTGTGTACATATAAAAGCATCTAA [XGTACX_site8271],8.8 ± 0.4
10,CACCCACCCACATACACACACATACACATATATATA [CACACA_site1722],10 ± 0.22
11,ATACCTTCTTTTATGTTTAATTAATATACTTTTTAT [CACACA_negctrl_site1557],8.96 ± 0.55
12,TATATATAAAAACACACACACACACCCTATAATTAT [CACACA_site4063],10.18 ± 0.042
13,AACAGAATAATACTAAATGAACGATTTCTCTTTATG [GTGCAC_negctrl_site376],8.6 ± 0.51
14,AAGACACAAAAACACACACACATACATACATACATA [CACACA_site454],9.99 ± 0.31
15,GTACATACATAAAACACACACATATAGATTTATATA [CACACA_site6945],9.47 ± 0.33
16,ATCAAATAATAGCAAACACACAAAAAATAAAAAAAA [CACACA_site4146],9.04 ± 0.47
17,TTTGTTTTTAATTTCGCACACACCTTGTGGAAAAAA [CACACA_site577],8.98 ± 0.3
18,AGTATACACGAACACACACACACATATATAAATATA [CACACA_site6913],10.2 ± 0.4
19,AAATATATATATATATATATATATGTGTGTGTATAT [GTGCAC_negctrl_site1],9.79 ± 0.45
20,GGCATATATATATGCACACATACATATATACATGTG [CACACA_site3859],9.7 ± 0.3
21,CCATAAAAAGGATACACACACACACCCACATATATA [CACACA_site903],10.1 ± 0.32
22,AAAAAAAACGGACACACACACATAAATATATATAAA [CACACA_site4260],9.86 ± 0.34

row,Sequence,gcPBM binding intensity (ln)
1,CATACACCCGGACACACACACACACCCATATATAAT [CACACA_site4494],10 ± 0.35
2,TATTAAAGATACTCGGTATAAATAAATTTTAATGTG [XGTACX_negctrl_site239],8.54 ± 0.52
3,AAAAAAAAAAGACACACACACAAAAAAAGATATATA [CACACA_site6645],9.9 ± 0.38
4,TAAAAAGAAATGTAAAGTACAAATTTGAATAACATG [XGTACX_site7981],8.88 ± 0.52
5,TTTGAAATATATTTAGTGCATATATATTGATTATAA [GTGCAC_site9604],8.39 ± 0.38
6,GGAATAACCAGACACACACACACATATAAATATGTA [CACACA_site7632],10.1 ± 0.41
7,ACCATACATACATACACACACACACCCATATATATA [CACACA_site2917],10.2 ± 0.26
8,TTTGAACATTTTGCAAGTACAAAAAAATAATATATC [XGTACX_site8079],8.65 ± 0.42
9,AACATACATAAACACACACACACACCCACAGAGACA [CACACA_site4430],10.29 ± 0.035
10,ATATAAGAAAAGCACACACACACAAAAAAAAAAAAA [CACACA_site2827],10.1 ± 0.42
11,TTAATATAAGCAAATACACACACACCGATATATATA [CACACA_site9269],9.8 ± 0.26
12,CGAAAAAATAAAAAAAAAATAAAATAAAATAAATAA [TGCATGCA_negctrl_site278],8.56 ± 0.59
13,AATACACGCAGACACACACACAAAAAAAAAAAAAAA [CACACA_site6384],9.53 ± 0.61
14,CCCTCCCCATGTTTAGTGCAAAAATATTTGAAATTG [GTGCAC_site9873],10.1 ± 0.057
15,GATGGATTTATTTAAAGTACATATTTAAAAAACTGT [XGTACX_site7567],8.51 ± 0.49
16,AATAAGTATACACATACACACACACCCAAAAAAAAA [CACACA_site8034],10 ± 0.39
17,AAAAAAAAAAAAGAAACACACACATATATATATATA [CACACA_site8525],9.94 ± 0.3
18,AGATAAAAAAAGTACACACACACATATATATATATA [CACACA_site3072],10.02 ± 0.014
19,TACATATTTATATACACACACACACGGATATTTATA [CACACA_site7239],9.87 ± 0.45
20,ATCAGATATATATATTGTACATTTATATATAAATCA [XGTACX_site1960],8.62 ± 0.46
21,AAAAAATAAAACATATATAATATATAATATATATAT [GTGCAC_negctrl_site447],8.69 ± 0.4
22,CTTATATATACATATACACACACACCCATATATATA [CACACA_site8705],9.59 ± 0.13

row,Sequence,gcPBM binding intensity (ln)
1,AAAAAAAAAAAAAAAACACACATACACCCCCACCCA [CACACA_site9117],9.89 ± 0.18
2,AAGAACAGAACGTACACACACATATTTATATTTATA [CACACA_site7594],9.55 ± 0.3
3,TACGAAATCATATGTACACACACATATATATATATA [CACACA_site5216],9.8 ± 0.14
4,AAACAAAATGGTAACACACACATATATATATATATA [CACACA_site1939],10.09 ± 0.021
5,CATACAGACGAACACACACACATATAAATATAAATA [CACACA_site6443],9.7 ± 0.38
6,CCCACAAAGGAATATACACACATATATATATATATA [CACACA_site4091],9.95 ± 0.18
7,TACATATATATATACACACATACATATATATACGCA [CACACA_site792],9.11 ± 0.28
8,ATATTTTTATTTAAACGTACATACACGTTGAAAAGA [XGTACX_site4567],8.43 ± 0.4
9,TATATCTTAATATACACACACACATATATATATATA [CACACA_site4968],9.71 ± 0.014
10,AAAGAAAAAAAAAAAACACACAAAAAAAATCAAAAT [CACACA_site2871],9.04 ± 0.57
11,GCTTATTAATATCATACACACATAGATATATTTATA [CACACA_site3104],8.91 ± 0.39
12,TATATACACATATATAAACACACAAAAAAAAAAAAA [CACACA_site8626],8.89 ± 0.4
13,CATCCGTTGATATATGCATGCATATTGTTATTACCA [TGCATGCA_site868],9.11 ± 0.36
14,AAGGATCACCCACAAACACACATATATATATATATA [CACACA_site559],10.2 ± 0.28
15,AAAAAAAGAAAAAAAACACACACAAATATAAATAAA [CACACA_site8309],9.46 ± 0.39
16,AAATTGTCAAAACACGCACACACATATACATAATAA [CACACA_site1743],9.62 ± 0.36
17,AAAAAAAAAAAAAAGAGTACATTTATTTATATATCT [XGTACX_site2381],8.46 ± 0.33
18,AATAAACATATATACACACACAAAAAAAAAAACATA [CACACA_site424],9.59 ± 0.5
19,AAAAAAAAGAAAAACACACACATATATATATATAAT [CACACA_site4707],9.53 ± 0.42
20,TATATATACATATACACACACACACCGATATATATA [CACACA_site8706],9.9 ± 0.29
21,TGTACCTTATTAATATATTTAACTCGCCTTATATAC [XGTACX_negctrl_site289],8.96 ± 0.36
22,AATAAAGGAGCCTATGAACACACACCGGTACATATA [CACACA_site9352],9.33 ± 0.51
